# This is one part of a sample in which the strongest signals are shown more often than they occur.
# B1: Surfactant Protein D (Human); Neck + Carbohydrate Recognition Domain (NCRD) (Homo sapiens) (protein)
# chain: MLLFLLSALVLLTQPLGYLEAEMKTYSHRTMPSACTLVMCSSVESGLPGRDRDGREGPRGEKGDPGLPGAAGQAGMPGQAGPVGPKGDNGSVGEPGPKGDTGPSGPPGPPGVPGPAGREGALGKQGNIGPQGKPGPKGEAGPKGEVGAPGMQGSAGARGLAGPKGERGVPGERGVPGNTGAAGSAGAMGPQGSPGARGPPGLKGDKGIPGDKGAKGESGLPDVASLRQQVEALQGQVQHLQAAFSQYKKVELFPNGQSVGEKIFKTAQFVKPFTEAQLLCTQAGGQLASPRSAAENAALQQLVVAKNEAAFLSMTDSKTEGKFTYPTGESLVYSNWAPGEPNDDGGSEDCVEIFTNGKWNDRACGEKALVVCEF
# B2: TREM-2 (Mus musculus), Q99NH8 (protein)
# chain: MGPLHQFLLLLITALSQALNTTVLQGMAGQSLRVSCTYDALKHWGRRKAWCRQLGEEGPCQRVVSTHGVWLLAFLKKRNGSTVIADDTLAGTVTITLKNLQAGDAGLYQCQSLRGREAEVLQKVLVEVLEDPLDDQDAGDLWVPEESSSFEGAQVEHSTSRNQETSFPPTSILLLLACVLLSKFLAASILWAVARGRQKPGTPVVRGLDCGQDAGHQLQILTGPGGT
# Assays:
# Assay in all cases: glycan array binding signal (z-score within array); higher = stronger binding
# Fuc(a1-2)Gal(b1-4)GlcNAc = details: glycan notation: IUPAC condensed, linker removed
# Procedure, shortened: (§1)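 From the Consortium for Functional Glycomics database, 3228 arrays were curated, keeping only those whose protein sequence was available. Binding is given as a within-array Z-score averaged across arrays sharing a protein sequence and across linkers. Negative Z-scores can be read as non-binding.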
# [1] = molecular target: Fuc(a1-2)Gal(b1-4)GlcNAc(b1-3)Gal(b1-4)GlcNAc; details: glycan notation: IUPAC condensed, linker removed; mutation: R349A
# Procedure, shortened: as §1
# [2] = molecular target: Fuc(a1-2)[GalNAc(b1-3)]Gal; details: glycan notation: IUPAC condensed, linker removed; mutation: R349A
# Procedure, shortened: as §1
# [3] = molecular target: Fuc(a1-3)[Gal(b1-4)]GlcNAc(b1-3)Gal(b1-3)[Fuc(a1-4)]GlcNAc; details: glycan notation: IUPAC condensed, linker removed; mutation: R349A
# Procedure, shortened: as §1
# Gal(b1-3)GalNAc = details: glycan notation: IUPAC condensed, linker removed; mutation: R349A
# Procedure, shortened: as §1
# [4] = molecular target: Gal(b1-3)GalNAc(b1-4)[Neu5Ac(a2-3)]Gal(b1-4)Glc; details: glycan notation: IUPAC condensed, linker removed
# Procedure, shortened: as §1
# [5] = molecular target: Gal(b1-3)[Fuc(a1-4)]GlcNAc(b1-3)Gal(b1-4)GlcNAc; details: glycan notation: IUPAC condensed, linker removed; mutation: R349A
# Procedure, shortened: as §1
# [6] = molecular target: Gal(b1-4)GlcNAc(b1-3)[GlcNAc(b1-6)]Gal(b1-4)GlcNAc; details: glycan notation: IUPAC condensed, linker removed; mutation: R349A
# Procedure, shortened: as §1
# Gal3S(b1-4)Glc = details: glycan notation: IUPAC condensed, linker removed; mutation: R349A
# Procedure, shortened: as §1
# Gal3S6S(b1-4)GlcNAc = details: glycan notation: IUPAC condensed, linker removed
# Procedure, shortened: as §1
# Gal3S6S(b1-4)GlcNAc6S = details: glycan notation: IUPAC condensed, linker removed
# Procedure, shortened: as §1
# Gal6S(b1-4)Glc6S = details: glycan notation: IUPAC condensed, linker removed
# Procedure, shortened: as §1
# [7] = molecular target: GlcNAc(b1-2)Man(a1-3)[GlcNAc(b1-2)Man(a1-6)]Man(b1-4)GlcNAc(b1-4)GlcNAc; details: glycan notation: IUPAC condensed, linker removed; mutation: R349A
# Procedure, shortened: as §1
# GlcNAc(b1-3)Gal = details: glycan notation: IUPAC condensed, linker removed; mutation: R349A
# Procedure, shortened: as §1
# [8] = molecular target: GlcNAc(b1-4)GlcNAc(b1-4)GlcNAc; details: glycan notation: IUPAC condensed, linker removed; mutation: R349A
# Procedure, shortened: as §1
# [9] = molecular target: GlcNAc(b1-4)GlcNAc(b1-4)GlcNAc(b1-4)GlcNAc(b1-4)GlcNAc; details: glycan notation: IUPAC condensed, linker removed; mutation: R349A
# Procedure, shortened: as §1
# [10] = molecular target: GlcNAc(b1-4)[GlcNAc(b1-6)]GalNAc; details: glycan notation: IUPAC condensed, linker removed; mutation: R349A
# Procedure, shortened: as §1
# [11] = molecular target: Man(a1-2)Man(a1-2)Man(a1-6)[Man(a1-3)]Man; details: glycan notation: IUPAC condensed, linker removed; mutation: R349A
# Procedure, shortened: as §1
# Man(a1-2)Man(a1-3)Man = details: glycan notation: IUPAC condensed, linker removed; mutation: R349A
# Procedure, shortened: as §1
# [12] = molecular target: Man(a1-2)Man(a1-3)[Man(a1-2)Man(a1-6)]Man(a1-6)[Man(a1-2)Man(a1-2)Man(a1-3)]Man; details: glycan notation: IUPAC condensed, linker removed; mutation: R349A
# Procedure, shortened: as §1
# [13] = molecular target: Man(a1-3)[Man(a1-6)]Man(a1-6)[Man(a1-2)Man(a1-3)]Man(b1-4)GlcNAc(b1-4)GlcNAc; details: glycan notation: IUPAC condensed, linker removed; mutation: R349A
# Procedure, shortened: as §1
# [14] = molecular target: Neu5Ac(a2-3)Gal(b1-4)GlcNAc(b1-2)Man(a1-3)[GlcNAc(b1-2)Man(b1-4)GlcNAc(b1-2)Man(a1-6)]Man(b1-4)GlcNAc(b1-4)GlcNAc; details: glycan notation: IUPAC condensed, linker removed; mutation: R349A
# Procedure, shortened: as §1
# [15] = molecular target: Neu5Ac(a2-3)Gal(b1-4)[Fuc(a1-3)]GlcNAc(b1-3)Gal(b1-4)[Fuc(a1-3)]GlcNAc(b1-3)Gal(b1-4)[Fuc(a1-3)]GlcNAc; details: glycan notation: IUPAC condensed, linker removed; mutation: R349A
# Procedure, shortened: as §1
# Neu5Ac(a2-6)GalNAc = details: glycan notation: IUPAC condensed, linker removed; mutation: R349A
# Procedure, shortened: as §1
# [16] = molecular target: Neu5Ac(a2-8)Neu5Ac(a2-8)Neu5Ac(a2-3)[GalNAc(b1-4)]Gal(b1-4)Glc; details: glycan notation: IUPAC condensed, linker removed; mutation: R349A
# Procedure, shortened: as §1
# [17] = molecular target: Gal(b1-3)[Fuc(a1-4)]GlcNAc; details: glycan notation: IUPAC condensed, linker removed
# Procedure, shortened: as §1
# [18] = molecular target: Gal(b1-3)[GlcNAc(b1-6)]GalNAc; details: glycan notation: IUPAC condensed, linker removed
# Procedure, shortened: as §1
# [19] = molecular target: Gal(b1-4)GlcNAc(b1-3)Gal(b1-4)GlcNAc(b1-3)Gal(b1-4)GlcNAc; details: glycan notation: IUPAC condensed, linker removed
# Procedure, shortened: as §1
# [20] = molecular target: Gal(b1-4)GlcNAc(b1-6)[Gal(b1-3)]GalNAc; details: glycan notation: IUPAC condensed, linker removed
# Procedure, shortened: as §1
# Gal3S(b1-4)Glc6S = details: glycan notation: IUPAC condensed, linker removed
# Procedure, shortened: as §1
# Gal3S(b1-4)GlcNAc6S = details: glycan notation: IUPAC condensed, linker removed
# Procedure, shortened: as §1
# [21] = molecular target: GlcNAc(b1-6)Gal(b1-4)GlcNAc; details: glycan notation: IUPAC condensed, linker removed
# Procedure, shortened: as §1
# [22] = molecular target: Man(a1-2)Man(a1-2)Man(a1-3)Man; details: glycan notation: IUPAC condensed, linker removed
# Procedure, shortened: as §1
# [23] = molecular target: Neu5Ac(a2-3)Gal(b1-3)GlcNAc6S; details: glycan notation: IUPAC condensed, linker removed
# Procedure, shortened: as §1
# [24] = molecular target: Neu5Ac(a2-3)Gal(b1-4)GlcNAc; details: glycan notation: IUPAC condensed, linker removed
# Procedure, shortened: as §1
# [25] = molecular target: Neu5Ac(a2-3)Gal(b1-4)[Fuc(a1-3)]GlcNAc(b1-3)Gal(b1-4)GlcNAc; details: glycan notation: IUPAC condensed, linker removed
# Procedure, shortened: as §1
# [26] = molecular target: Neu5Ac(a2-3)[GalNAc(b1-4)]Gal(b1-4)Glc; details: glycan notation: IUPAC condensed, linker removed
# Procedure, shortened: as §1
# [27] = molecular target: Neu5Ac(a2-3)[Neu5Ac(a2-6)]GalNAc; details: glycan notation: IUPAC condensed, linker removed
# Procedure, shortened: as §1
# Neu5Ac(a2-8)Neu5Ac = details: glycan notation: IUPAC condensed, linker removed
# Procedure, shortened: as §1
binder,measurement,setting,value
B1,glycan array binding signal (z-score),Fuc(a1-2)Gal(b1-4)GlcNAc; mutation: R349A,-0.584
same,glycan array binding signal (z-score),[1],-0.301
same,glycan array binding signal (z-score),[2],-0.782
same,glycan array binding signal (z-score),[3],-0.667
same,glycan array binding signal (z-score),Gal(b1-3)GalNAc,-0.459
same,glycan array binding signal (z-score),[4]; mutation: R349A,0.216
same,glycan array binding signal (z-score),[5],0.257
same,glycan array binding signal (z-score),[6],-0.419
same,glycan array binding signal (z-score),Gal3S(b1-4)Glc,0.892
same,glycan array binding signal (z-score),Gal3S6S(b1-4)GlcNAc; mutation: R349A,2.25
same,glycan array binding signal (z-score),Gal3S6S(b1-4)GlcNAc6S; mutation: R349A,3.32
same,glycan array binding signal (z-score),Gal6S(b1-4)Glc6S; mutation: R349A,3.96
same,glycan array binding signal (z-score),[7],-0.653
same,glycan array binding signal (z-score),GlcNAc(b1-3)Gal,-0.71
same,glycan array binding signal (z-score),[8],3.19
same,glycan array binding signal (z-score),[9],0.258
same,glycan array binding signal (z-score),[10],-0.577
same,glycan array binding signal (z-score),[11],-0.532
same,glycan array binding signal (z-score),Man(a1-2)Man(a1-3)Man,0.578
same,glycan array binding signal (z-score),[12],4.48
same,glycan array binding signal (z-score),[13],7.39
same,glycan array binding signal (z-score),[14],0.008
same,glycan array binding signal (z-score),[15],-0.593
same,glycan array binding signal (z-score),Neu5Ac(a2-6)GalNAc,0.373
same,glycan array binding signal (z-score),[16],-0.579
B2,glycan array binding signal (z-score),Fuc(a1-2)Gal(b1-4)GlcNAc,-0.407
same,glycan array binding signal (z-score),[4],-0.342
same,glycan array binding signal (z-score),[17],-0.368
same,glycan array binding signal (z-score),[18],-0.349
same,glycan array binding signal (z-score),[19],-0.287
same,glycan array binding signal (z-score),[20],-0.354
same,glycan array binding signal (z-score),Gal3S(b1-4)Glc6S,4.24
same,glycan array binding signal (z-score),Gal3S(b1-4)GlcNAc6S,4.02
same,glycan array binding signal (z-score),Gal3S6S(b1-4)GlcNAc,4.4
same,glycan array binding signal (z-score),Gal3S6S(b1-4)GlcNAc6S,4.74
same,glycan array binding signal (z-score),Gal6S(b1-4)Glc6S,3.17
same,glycan array binding signal (z-score),[21],-0.382
same,glycan array binding signal (z-score),[22],-0.305
same,glycan array binding signal (z-score),[23],-0.078
same,glycan array binding signal (z-score),[24],-0.391
same,glycan array binding signal (z-score),[25],-0.043
same,glycan array binding signal (z-score),[26],-0.373
same,glycan array binding signal (z-score),[27],0.289
same,glycan array binding signal (z-score),Neu5Ac(a2-8)Neu5Ac,-0.304
